The values below come from PMC7862700, “An all-to-all approach to the identification of sequence-specific readers for epigenetic DNA modifications on cytosine”.

Holding throughout (experiment): DAPPL (digital affinity profiling via proximity ligation, sequencing); 10 mM Tris-HCl pH 7.5, 50 mM NaCl, 1 mM DTT, 4% glycerol, room temperature, 30 min; GST-TFs on glutathione beads, 16-mer random dsDNA library, 0.1% formaldehyde crosslink after washing; high values mean tight binding
The target in one assay is T1, FEV (Homo sapiens, UniProt Q99581 1-238).
T1 sequence: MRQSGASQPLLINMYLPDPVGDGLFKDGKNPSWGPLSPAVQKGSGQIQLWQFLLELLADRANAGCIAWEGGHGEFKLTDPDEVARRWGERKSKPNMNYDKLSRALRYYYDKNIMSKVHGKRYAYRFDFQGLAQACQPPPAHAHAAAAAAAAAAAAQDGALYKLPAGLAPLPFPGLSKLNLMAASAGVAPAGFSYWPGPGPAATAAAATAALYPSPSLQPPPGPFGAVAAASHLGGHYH
The following applies: protein: recombinant; tags: N-terminal GST; dsDNA, one strand shown. A digest of the protocol: (§1)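 A tag-only sample was pooled with DNA-barcoded human transcription factors that had been expressed in yeast as GST fusions and captured on glutathione beads. The pools were incubated for 30 min at room temperature with 200 nmole of a random double-stranded 16-mer DNA library in Tris/NaCl/DTT/glycerol buffer, then washed, crosslinked with 0.1% formaldehyde, proximity-ligated (BsaI/T4 ligase, 1 h, 37 °C), PCR-amplified and sequenced on an Illumina NextSeq500. Binding signal is each hexamer's read frequency for a factor divided by its frequency for the tag-only sample.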

The target of the next assay is ETV5 (Homo sapiens, UniProt P41161 1-510). The conditions noted are these: protein: recombinant; tags: N-terminal GST; dsDNA, one strand shown. The gist of the method:
as §1

Another assay concerns the target HSF1 (Homo sapiens, UniProt Q00613 1-529). The following applies: protein: recombinant; tags: N-terminal GST; chain copies: 3; dsDNA, one strand shown. The gist of the method:
as §1

Another assay concerns the target T2, SPIC (Homo sapiens, UniProt Q8N5J4 1-248).
T2 sequence: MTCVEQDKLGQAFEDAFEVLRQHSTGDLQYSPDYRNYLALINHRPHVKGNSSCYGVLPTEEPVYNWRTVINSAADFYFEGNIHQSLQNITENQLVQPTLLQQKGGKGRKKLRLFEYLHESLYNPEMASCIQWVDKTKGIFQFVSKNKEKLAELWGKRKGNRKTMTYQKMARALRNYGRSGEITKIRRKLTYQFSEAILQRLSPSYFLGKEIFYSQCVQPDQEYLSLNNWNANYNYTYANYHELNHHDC
The conditions noted are these: protein: recombinant; tags: N-terminal GST; dsDNA, one strand shown. The gist of the method:
as §1

Another assay concerns the target ELF4 (Homo sapiens, UniProt Q99607 1-663). The following applies: protein: recombinant; tags: N-terminal GST; dsDNA, one strand shown. The gist of the method: as §1
The target of a further assay is T3, ELK4 (Homo sapiens, UniProt P28324-2 1-405).
T3 sequence: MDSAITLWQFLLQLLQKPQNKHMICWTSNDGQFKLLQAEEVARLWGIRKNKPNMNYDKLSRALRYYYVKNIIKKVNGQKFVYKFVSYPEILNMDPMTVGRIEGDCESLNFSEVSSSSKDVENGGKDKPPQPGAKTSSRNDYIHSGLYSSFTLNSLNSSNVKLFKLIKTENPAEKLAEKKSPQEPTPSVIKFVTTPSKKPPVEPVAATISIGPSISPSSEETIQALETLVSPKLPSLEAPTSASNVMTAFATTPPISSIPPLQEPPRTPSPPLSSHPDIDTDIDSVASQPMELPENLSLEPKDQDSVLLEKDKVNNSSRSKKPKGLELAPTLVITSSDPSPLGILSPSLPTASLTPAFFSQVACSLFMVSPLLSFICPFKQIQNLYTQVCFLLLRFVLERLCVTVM
The following applies: protein: recombinant; tags: N-terminal GST; dsDNA, one strand shown. The gist of the method: as §1

The next assay has as its target T4, ETV2 (Homo sapiens, UniProt O00321 1-342).
T4 sequence: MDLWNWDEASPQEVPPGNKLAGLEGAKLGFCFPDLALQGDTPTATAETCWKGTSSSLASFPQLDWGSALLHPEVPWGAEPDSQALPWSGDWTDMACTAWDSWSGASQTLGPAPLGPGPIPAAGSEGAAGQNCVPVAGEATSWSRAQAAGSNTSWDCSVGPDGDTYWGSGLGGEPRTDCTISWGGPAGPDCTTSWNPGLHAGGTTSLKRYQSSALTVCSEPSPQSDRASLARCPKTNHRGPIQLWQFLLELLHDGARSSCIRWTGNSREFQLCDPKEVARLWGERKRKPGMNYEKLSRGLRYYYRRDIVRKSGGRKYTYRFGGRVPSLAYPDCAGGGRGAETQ
The conditions noted are these: protein: recombinant; tags: N-terminal GST; dsDNA, one strand shown. A digest of the protocol:
as §1

For another assay, the target named is T5, ELF3 (Homo sapiens, UniProt P78545 1-371).
T5 sequence: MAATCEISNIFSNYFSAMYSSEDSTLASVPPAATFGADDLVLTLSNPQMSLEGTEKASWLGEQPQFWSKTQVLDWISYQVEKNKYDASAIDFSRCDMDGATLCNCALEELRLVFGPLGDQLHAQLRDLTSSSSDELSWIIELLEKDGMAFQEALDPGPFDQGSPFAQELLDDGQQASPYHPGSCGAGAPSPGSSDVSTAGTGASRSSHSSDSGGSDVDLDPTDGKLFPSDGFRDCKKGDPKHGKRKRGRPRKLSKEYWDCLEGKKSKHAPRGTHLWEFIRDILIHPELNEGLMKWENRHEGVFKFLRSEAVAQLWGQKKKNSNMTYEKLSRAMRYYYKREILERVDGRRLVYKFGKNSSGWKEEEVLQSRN
The conditions noted are these: protein: recombinant; tags: N-terminal GST; dsDNA, one strand shown. The gist of the method:
as §1

Another assay has as its target CRX (Homo sapiens, UniProt O43186 1-299). The conditions noted are these: protein: recombinant; tags: N-terminal GST; dsDNA, one strand shown. A digest of the protocol: as §1
In the next assay the target is ETV1 (Homo sapiens, UniProt P50549 1-477). The following applies: protein: recombinant; tags: N-terminal GST; dsDNA, one strand shown. A digest of the protocol: as §1
A further assay has as its target T6, ERF (Homo sapiens, UniProt P50548 1-548).
T6 sequence: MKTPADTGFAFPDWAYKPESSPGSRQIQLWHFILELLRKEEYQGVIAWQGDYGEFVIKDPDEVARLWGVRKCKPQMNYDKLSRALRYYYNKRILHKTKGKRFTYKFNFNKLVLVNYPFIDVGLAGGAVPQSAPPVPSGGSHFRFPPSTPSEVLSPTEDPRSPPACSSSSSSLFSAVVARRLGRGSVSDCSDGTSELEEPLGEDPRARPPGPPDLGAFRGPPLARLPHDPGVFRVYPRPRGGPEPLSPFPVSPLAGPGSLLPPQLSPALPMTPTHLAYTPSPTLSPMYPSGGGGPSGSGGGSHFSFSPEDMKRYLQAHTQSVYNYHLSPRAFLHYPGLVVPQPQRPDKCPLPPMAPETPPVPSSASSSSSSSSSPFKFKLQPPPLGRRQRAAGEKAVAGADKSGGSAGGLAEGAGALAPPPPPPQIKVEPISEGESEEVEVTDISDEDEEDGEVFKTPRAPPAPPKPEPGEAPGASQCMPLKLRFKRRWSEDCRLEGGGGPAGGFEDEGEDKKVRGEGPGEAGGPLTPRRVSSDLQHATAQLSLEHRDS
The conditions noted are these: protein: recombinant; tags: N-terminal GST; dsDNA, one strand shown. A digest of the protocol:
as §1

Another assay deals with T7, ETV3L (Homo sapiens, UniProt Q6ZN32 1-361).
T7 sequence: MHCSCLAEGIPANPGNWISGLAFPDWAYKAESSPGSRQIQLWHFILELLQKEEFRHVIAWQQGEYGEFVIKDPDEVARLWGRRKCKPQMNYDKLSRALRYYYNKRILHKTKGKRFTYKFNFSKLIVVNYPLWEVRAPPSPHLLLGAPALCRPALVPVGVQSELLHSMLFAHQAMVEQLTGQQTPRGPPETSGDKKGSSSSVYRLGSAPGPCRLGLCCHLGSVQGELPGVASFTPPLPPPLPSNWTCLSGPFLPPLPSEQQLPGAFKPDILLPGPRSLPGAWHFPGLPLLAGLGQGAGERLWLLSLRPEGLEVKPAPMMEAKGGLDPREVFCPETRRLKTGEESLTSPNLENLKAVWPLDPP
The conditions noted are these: protein: recombinant; tags: N-terminal GST; dsDNA, one strand shown. The gist of the method: as §1

The next assay addresses T8, ETS2 (Homo sapiens, UniProt P15036 1-469).
T8 sequence: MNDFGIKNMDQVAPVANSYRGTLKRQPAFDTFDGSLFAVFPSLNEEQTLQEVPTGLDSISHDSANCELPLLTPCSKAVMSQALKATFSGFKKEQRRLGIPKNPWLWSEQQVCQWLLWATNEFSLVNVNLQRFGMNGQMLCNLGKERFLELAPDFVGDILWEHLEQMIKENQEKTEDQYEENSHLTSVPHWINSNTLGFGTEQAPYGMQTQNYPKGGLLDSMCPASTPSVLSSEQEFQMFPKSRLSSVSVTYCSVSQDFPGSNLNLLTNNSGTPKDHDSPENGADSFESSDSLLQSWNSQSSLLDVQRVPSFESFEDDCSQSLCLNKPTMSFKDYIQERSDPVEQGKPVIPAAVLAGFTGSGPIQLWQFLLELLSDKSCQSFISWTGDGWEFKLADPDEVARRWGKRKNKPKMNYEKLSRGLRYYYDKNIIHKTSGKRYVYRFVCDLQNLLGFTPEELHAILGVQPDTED
The following applies: protein: recombinant; tags: N-terminal GST; dsDNA, one strand shown. A digest of the protocol: as §1

For the next assay, the target named is T9, SPDEF (Homo sapiens, UniProt O95238 1-335).
T9 sequence: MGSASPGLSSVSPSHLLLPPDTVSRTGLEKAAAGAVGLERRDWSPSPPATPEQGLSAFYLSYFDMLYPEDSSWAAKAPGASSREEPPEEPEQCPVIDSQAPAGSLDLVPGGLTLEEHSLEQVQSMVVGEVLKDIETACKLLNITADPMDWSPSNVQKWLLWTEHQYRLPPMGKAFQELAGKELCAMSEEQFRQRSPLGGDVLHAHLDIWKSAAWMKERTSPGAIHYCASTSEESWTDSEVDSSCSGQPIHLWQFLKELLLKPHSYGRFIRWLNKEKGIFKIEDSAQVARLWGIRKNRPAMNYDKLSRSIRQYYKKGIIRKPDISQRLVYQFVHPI
The conditions noted are these: protein: recombinant; tags: N-terminal GST; dsDNA, one strand shown. The gist of the method: as §1

The next assay concerns the target T10, ETV7 (Homo sapiens, UniProt Q9Y603 1-341).
T10 sequence: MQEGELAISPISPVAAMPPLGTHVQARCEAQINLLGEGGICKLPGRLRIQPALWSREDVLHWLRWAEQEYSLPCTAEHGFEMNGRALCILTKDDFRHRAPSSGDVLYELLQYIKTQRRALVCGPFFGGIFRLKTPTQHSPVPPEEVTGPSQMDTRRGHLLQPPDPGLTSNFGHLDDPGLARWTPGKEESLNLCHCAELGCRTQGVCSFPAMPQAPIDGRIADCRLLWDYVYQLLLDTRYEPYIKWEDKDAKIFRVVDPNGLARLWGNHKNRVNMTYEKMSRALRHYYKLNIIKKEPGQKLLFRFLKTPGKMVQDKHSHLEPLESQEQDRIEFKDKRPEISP
The following applies: protein: recombinant; tags: N-terminal GST; dsDNA, one strand shown. The gist of the method: as §1

For a further assay, the target named is T11, ELF5 (Homo sapiens, UniProt Q9UKW6-2 1-255).
T11 sequence: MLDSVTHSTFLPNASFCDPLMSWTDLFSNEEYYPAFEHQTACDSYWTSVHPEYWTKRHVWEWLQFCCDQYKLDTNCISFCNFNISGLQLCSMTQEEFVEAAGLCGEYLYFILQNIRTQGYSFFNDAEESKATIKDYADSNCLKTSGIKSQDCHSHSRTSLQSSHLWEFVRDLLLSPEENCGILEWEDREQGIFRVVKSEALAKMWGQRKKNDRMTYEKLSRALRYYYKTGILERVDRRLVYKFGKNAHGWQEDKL
The conditions noted are these: protein: recombinant; tags: N-terminal GST; dsDNA, one strand shown. A digest of the protocol: as §1

Another assay addresses T12, ETV3 (Homo sapiens, UniProt P41162-2 1-143).
T12 sequence: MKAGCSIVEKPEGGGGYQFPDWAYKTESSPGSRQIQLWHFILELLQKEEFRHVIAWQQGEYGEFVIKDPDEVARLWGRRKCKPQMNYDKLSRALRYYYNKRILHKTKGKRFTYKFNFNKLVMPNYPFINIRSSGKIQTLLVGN
The following applies: protein: recombinant; tags: N-terminal GST; dsDNA, one strand shown. The gist of the method: as §1

The target in a further assay is ETV6 (Homo sapiens, UniProt P41212 1-452). The conditions noted are these: protein: recombinant; tags: N-terminal GST; dsDNA, one strand shown. A digest of the protocol: as §1
Sequence of ETV6 (P41212 whole entry): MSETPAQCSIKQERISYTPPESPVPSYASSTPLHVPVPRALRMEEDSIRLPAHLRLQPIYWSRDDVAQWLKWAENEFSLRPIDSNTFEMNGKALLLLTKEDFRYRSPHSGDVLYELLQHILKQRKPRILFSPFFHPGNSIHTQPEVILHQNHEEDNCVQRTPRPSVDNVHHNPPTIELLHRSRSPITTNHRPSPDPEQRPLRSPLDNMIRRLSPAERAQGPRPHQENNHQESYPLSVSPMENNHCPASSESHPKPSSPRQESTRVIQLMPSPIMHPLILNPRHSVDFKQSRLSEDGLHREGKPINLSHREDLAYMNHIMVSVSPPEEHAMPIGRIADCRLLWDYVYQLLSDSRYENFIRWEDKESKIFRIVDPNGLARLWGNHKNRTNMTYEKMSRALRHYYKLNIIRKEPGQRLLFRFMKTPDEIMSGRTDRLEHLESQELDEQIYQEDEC

Sequence of CRX (O43186 whole entry): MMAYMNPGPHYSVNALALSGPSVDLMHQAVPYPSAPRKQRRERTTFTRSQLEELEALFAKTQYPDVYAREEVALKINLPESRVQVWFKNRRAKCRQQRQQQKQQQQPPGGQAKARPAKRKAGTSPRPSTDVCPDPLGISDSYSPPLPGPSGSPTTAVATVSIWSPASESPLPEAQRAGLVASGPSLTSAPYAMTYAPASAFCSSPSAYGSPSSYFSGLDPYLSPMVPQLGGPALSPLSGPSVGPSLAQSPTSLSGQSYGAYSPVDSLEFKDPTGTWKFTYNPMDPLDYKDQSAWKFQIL
Sequence of ETV5 (P41161 whole entry): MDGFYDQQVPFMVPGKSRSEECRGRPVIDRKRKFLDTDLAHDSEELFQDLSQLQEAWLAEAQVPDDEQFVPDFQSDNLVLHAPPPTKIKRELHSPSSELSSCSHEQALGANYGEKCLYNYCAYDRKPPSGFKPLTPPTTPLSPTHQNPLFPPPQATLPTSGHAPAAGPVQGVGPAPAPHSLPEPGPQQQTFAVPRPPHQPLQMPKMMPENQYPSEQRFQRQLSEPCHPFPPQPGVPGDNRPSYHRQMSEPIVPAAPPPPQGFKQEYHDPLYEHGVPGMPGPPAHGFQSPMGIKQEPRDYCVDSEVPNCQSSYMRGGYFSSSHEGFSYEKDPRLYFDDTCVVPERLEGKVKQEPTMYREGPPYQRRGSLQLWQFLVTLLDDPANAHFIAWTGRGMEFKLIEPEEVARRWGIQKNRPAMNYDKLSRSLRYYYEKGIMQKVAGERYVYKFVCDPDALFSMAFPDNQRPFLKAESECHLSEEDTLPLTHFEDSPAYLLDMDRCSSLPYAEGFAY
Sequence of ETV1 (P50549 whole entry): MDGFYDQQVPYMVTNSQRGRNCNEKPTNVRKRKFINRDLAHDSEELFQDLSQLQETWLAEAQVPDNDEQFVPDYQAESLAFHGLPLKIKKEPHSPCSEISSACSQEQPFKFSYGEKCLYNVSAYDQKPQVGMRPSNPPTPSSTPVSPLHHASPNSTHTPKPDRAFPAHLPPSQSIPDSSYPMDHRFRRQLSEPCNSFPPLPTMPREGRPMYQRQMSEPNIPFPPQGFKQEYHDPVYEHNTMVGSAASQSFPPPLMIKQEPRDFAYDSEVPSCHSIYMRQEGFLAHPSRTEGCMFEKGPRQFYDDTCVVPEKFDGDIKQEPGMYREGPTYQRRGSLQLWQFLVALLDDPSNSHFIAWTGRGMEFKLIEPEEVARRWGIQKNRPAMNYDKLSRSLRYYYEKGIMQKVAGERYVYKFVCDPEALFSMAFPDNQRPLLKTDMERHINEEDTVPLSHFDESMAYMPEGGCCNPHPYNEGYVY
Sequence of HSF1 (Q00613 whole entry): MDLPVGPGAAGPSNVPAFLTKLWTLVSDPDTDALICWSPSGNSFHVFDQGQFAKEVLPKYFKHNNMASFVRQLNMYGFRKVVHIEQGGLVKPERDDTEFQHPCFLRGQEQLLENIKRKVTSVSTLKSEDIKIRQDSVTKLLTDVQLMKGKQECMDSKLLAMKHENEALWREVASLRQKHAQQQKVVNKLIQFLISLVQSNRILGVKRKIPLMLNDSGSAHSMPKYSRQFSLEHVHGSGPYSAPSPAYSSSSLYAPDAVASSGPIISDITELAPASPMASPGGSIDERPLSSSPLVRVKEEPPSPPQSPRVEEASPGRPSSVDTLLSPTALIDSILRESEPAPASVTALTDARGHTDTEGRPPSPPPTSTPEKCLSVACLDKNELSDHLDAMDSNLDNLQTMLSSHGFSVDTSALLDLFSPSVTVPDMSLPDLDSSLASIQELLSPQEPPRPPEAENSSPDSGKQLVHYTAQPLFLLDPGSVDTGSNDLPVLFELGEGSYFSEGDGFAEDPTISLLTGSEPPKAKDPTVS
Sequence of ELF4 (Q99607 whole entry): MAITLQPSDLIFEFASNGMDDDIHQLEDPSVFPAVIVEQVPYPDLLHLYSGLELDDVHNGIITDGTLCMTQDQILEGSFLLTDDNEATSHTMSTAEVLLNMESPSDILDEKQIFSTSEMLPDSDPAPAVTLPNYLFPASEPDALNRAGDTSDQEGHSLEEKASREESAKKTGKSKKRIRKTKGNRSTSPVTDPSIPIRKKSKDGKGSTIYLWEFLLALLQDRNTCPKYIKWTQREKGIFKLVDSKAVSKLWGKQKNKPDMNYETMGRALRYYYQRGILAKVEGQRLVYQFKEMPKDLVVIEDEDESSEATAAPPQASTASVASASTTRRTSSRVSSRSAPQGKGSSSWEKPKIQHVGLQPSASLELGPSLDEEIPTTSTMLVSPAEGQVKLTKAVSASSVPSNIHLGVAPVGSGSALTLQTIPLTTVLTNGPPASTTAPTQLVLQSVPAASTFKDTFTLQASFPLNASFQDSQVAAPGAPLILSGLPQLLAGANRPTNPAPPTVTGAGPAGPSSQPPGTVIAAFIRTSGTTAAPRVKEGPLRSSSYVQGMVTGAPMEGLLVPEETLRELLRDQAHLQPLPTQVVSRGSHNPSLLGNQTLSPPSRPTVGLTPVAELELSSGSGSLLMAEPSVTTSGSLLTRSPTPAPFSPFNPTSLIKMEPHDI

Regarding ATCTAG, the binding signal was 1.04 fold enrichment (6-mer frequency, TF over GST control) in the assay with FEV; 1 fold enrichment (6-mer frequency, TF over GST control) with ETV5; 2.66 fold enrichment (6-mer frequency, TF over GST control) with HSF1; 1.19 fold enrichment (6-mer frequency, TF over GST control) in the assay with SPIC; 1.09 fold enrichment (6-mer frequency, TF over GST control) with ELF4; 1.27 fold enrichment (6-mer frequency, TF over GST control) with ELK4. Moreover, the binding signal with ETV2 is 1.06 fold enrichment (6-mer frequency, TF over GST control); in the assay with ELF3, 1.24 fold enrichment (6-mer frequency, TF over GST control); with CRX it was 1.7 fold enrichment (6-mer frequency, TF over GST control); with ETV1 it was 1.03 fold enrichment (6-mer frequency, TF over GST control); in the assay with ERF, 1.18 fold enrichment (6-mer frequency, TF over GST control); with ETV3L, 1.08 fold enrichment (6-mer frequency, TF over GST control). Besides, the binding signal with ETS2 was 1.11 fold enrichment (6-mer frequency, TF over GST control); with SPDEF, 1.03 fold enrichment (6-mer frequency, TF over GST control); with ETV7 it was 1.19 fold enrichment (6-mer frequency, TF over GST control); with ELF5 it was 1.1 fold enrichment (6-mer frequency, TF over GST control); in the assay with ETV3, 1.07 fold enrichment (6-mer frequency, TF over GST control); in the assay with ETV6, 1.05 fold enrichment (6-mer frequency, TF over GST control).
